# Compound activity from PubChem.
# Most compounds without a hit are left out; they make up all but 19% or so of the library.
# IL-1B inflam inh = qHTS for Inhibitors of Inflammasome Signaling: IL-1-beta AlphaLISA Primary Screen | THP-1 LPS/ATP IL-1B secretion, AlphaLISA, 16 h; stronger effect = lower value | activity change, % at 57.5 µM | 360,000 compounds, 4.7% hits | AID 743279, 2014; in the data active = activity change below about -50%; inconclusive = mostly about -30% to -49%; note: % is set by controls: 0 for no effect and ±100 for the full control effect
#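 Secreted IL-1B measured by AlphaLISA bead assay after 16 h compound exposure of THP-1 cells; compounds (final up to 57.5 uM) added 1 h before LPS (250 ng/mL) and ATP (1.25 mM) stimulation; lower signal means less secretion.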
# TGFb inhibitor = qHTS for Inhibitors of TGF-b. 410,000 compounds, 1.2% hits. HepG2 CAGA-GFP TGF-b/SMAD3 reporter, GFP fluorescence, 18 h; TGF-beta stimulated, 500 pg/mL final. Potency, µM (titrated, usually from 46.1 µM), without a hit: top-dose activity, negative = inhibition, usual class: inhibitors; note: potency is the fitted concentration of half-maximal effect; % is set by controls: 0 for no effect and ±100 for the full control effect; nearly all actives have a fitted effect of over 65% in size
#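 TGF-beta reporter screen: HEPG2 CAGA-GFP, 1% FBS, 500 pg/mL TGF-beta final, 18 h; per-cell GFP summed per well; curves fitted and categorized by class.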
# TDP1 block = qHTS Assay for Inhibitors of Tyrosyl-DNA Phosphodiesterase (TDP1). Tyrosyl-DNA phosphodiesterase 1 (Homo sapiens), Q9NUW8. recombinant TDP1, AlphaScreen DNA substrate cleavage. Potency, µM (top dose mostly 130 µM), for inactives: at the highest dose activity change, negative = inhibition, most hits filed as inhibitors. 350,000 compounds, 0.28% hits. AID 485290, 2010; note: potency is the fitted concentration of half-maximal effect; % is set by controls: 0 for no effect and ±100 for the full control effect; nearly all actives have a fitted effect of over 40% in size
# Target sequence (Q9NUW8 whole entry, looked up): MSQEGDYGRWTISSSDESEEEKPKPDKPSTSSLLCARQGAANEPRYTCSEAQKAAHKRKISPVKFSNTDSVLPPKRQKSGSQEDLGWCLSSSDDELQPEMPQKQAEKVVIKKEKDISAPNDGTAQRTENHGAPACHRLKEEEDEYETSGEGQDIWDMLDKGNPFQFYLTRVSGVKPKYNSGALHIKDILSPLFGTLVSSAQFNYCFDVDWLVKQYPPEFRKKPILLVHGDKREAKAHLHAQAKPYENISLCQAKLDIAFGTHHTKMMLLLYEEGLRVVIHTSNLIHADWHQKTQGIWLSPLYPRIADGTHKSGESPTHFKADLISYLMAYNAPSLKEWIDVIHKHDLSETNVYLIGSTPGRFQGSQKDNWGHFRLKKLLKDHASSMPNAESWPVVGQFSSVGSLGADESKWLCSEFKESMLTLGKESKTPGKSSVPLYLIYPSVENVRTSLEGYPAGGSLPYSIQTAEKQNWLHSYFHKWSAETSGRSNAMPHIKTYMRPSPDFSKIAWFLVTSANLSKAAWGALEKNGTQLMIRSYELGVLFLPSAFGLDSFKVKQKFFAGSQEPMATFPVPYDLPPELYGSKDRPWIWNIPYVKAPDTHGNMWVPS
#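 Signal: AlphaScreen proximity between streptavidin donor and anti-FITC acceptor beads on intact substrate. Reaction: Tdp1 1 nM, substrate 15 nM final, 5 min RT after 15 min compound preincubation.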
# DT40 TDP1 CPT = qHTS for Inhibitors of human tyrosyl-DNA phosphodiesterase 1 (TDP1): qHTS in cells in presence of CPT. 420,000 compounds, 12% hits. chicken DT40 Tdp1-/-;hTDP1 cells + 20 nM CPT, ATP luminescence, 48 h. Potency, µM (titrated, usually from 46.2 µM), inactives show at the top dose activity change, negative = growth inhibition, most hits filed as inhibitors; note: potency is the fitted concentration of half-maximal effect; % is set by controls: 0 for no effect and ±100 for the full control effect; nearly all actives have a fitted effect of over 55% in size
#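 Chicken DT40 Tdp1-/- cells stably complemented with human TDP1 were seeded at 400 cells/well in medium containing 20 nM camptothecin, exposed to pin-transferred compounds, and grown at 37 °C for at least 48 hr. Viability was read as ATP luminescence.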
# DT40 TDP1 no CPT = qHTS for Inhibitors of human tyrosyl-DNA phosphodiesterase 1 (TDP1): qHTS in cells in absence of CPT; AID 686978, 2013; Potency, µM (top dose mostly 46.2 µM), without a hit: at the top dose activity change, negative = growth inhibition, usual class: inhibitors; DT40 Tdp1-/- hTDP1 cells, no CPT, ATP luminescence, 48 h; 420,000 compounds, 15% hits; note: potency is the fitted concentration of half-maximal effect; % is set by controls: 0 for no effect and ±100 for the full control effect; nearly all actives have a fitted effect of over 55% in size
#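 Compound effects on proliferation are scored in DT40 Tdp1-/-;hTDP1 cells in the absence of CPT. ATP levels (CellTiter-Glo luminescence) are recorded after a ≥48 hr, 37 °C incubation.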
# HepG2 viability = qHTS for Inhibitors of TGF-b: Cytotox Counterscreen. HepG2 CAGA-GFP viability, ATP luminescence, 18 h. Potency, µM (top dose mostly 46.1 µM), for the others: at the top dose activity change, negative = cytotoxicity, usual class: cytotoxic. 410,000 compounds, 0.76% hits; note: potency is the fitted concentration of half-maximal effect
#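 CellTiter-Glo luminescence gave cytotoxicity after 18 hours at 37 degrees C. The cells were HepG2 CAGA-GFP in 1% FBS DMEM, stimulated with 500 pg/mL TGF-beta after compound addition. %Activity was normalised to no-cell wells (complete cell-killing) and DMSO (no toxicity), and curves were fitted and classified.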
# The depositor's hits bear a star; u = inconclusive; x = no result shown; [ ] = another dose, or the depositor's remark. Unless noted, calls come from the whole dose curve; as a rule, active = well fitted curve in the direction sought with a large enough effect; inconclusive = small, poorly fitted or top-dose-only effect, or another doubt; inactive = no such curve, though single readings can be large; an effect the other way counts as inactive or inconclusive.
SMILES,IL-1B inflam inh,TGFb inhibitor,TDP1 block,DT40 TDP1 CPT,DT40 TDP1 no CPT,HepG2 viability
COc1ccccc1CNCc1ccc(OC)c2ccccc12,-82*,u,x,u,16µM*,-61%
COc1ccc2[nH]c(C)c(CCNC(=S)Nc3ccccc3C)c2c1,-10,u,11%,18µM*,u,-42%
CC1CN(S(=O)(=O)c2cccc(C(=O)NCCC3=CCCCC3)c2)CC(C)O1 (configuration not stated),3,u,x,12µM*,21µM*,-5%
C#CCN(C[C@H]1[C@H](OC(=O)NCc2ccco2)[C@H](OC(=O)NCc2ccco2)C[C@@H](C(=O)OC)[C@H]1C(=O)OC)S(=O)(=O)c1ccc(C)cc1,-72*,-11%,x,21µM*,u,-1%
OCC1(Cc2ccccc2)CCCN(Cc2c[nH]c3ccccc23)C1 (configuration not stated),-65*,0%,-3%,12µM*,18µM*,-41%
COCCCNC(=O)c1cc2c(=O)n(C)c3ccccc3c2n1C,-4,44%,8%,18µM*,u,60%
CN(C)c1ccc(/C=C/C=C2/SC(=S)N(c3ccccc3)C2=O)cc1,u,-2%,10%,18µM*,8.2µM*,-16%
COc1ccc(NC(=O)CSc2cn(CCNC(=O)c3c(F)cccc3F)c3ccccc23)cc1,x,u,5%,u,u,-17%
CCC(C)[C@H](NC(=O)c1cc2cc(Cl)ccc2n1C)C(=O)N1CCC[C@H]1C(=O)O (some centres not stated),-1,2%,x,4%,7%,5%
CO/N=C(/C)CCC(=O)OC[C@@H]1O[C@H](C#Cc2ccccc2)C=C[C@@H]1Oc1ccc(C)cc1,x,x,-4%[21 µM],x,x,x
CCOc1ccc2nc(NC(=O)c3cccnc3)sc2c1,-7,11%,4%,-22%,-12%,-1%
COc1ccccc1C(=O)NC1CCN(C(=O)Nc2ccc(C)cc2)CC1,4,-22%,9%,-6%,-12%,9%
CCCCn1c(=NC(=O)c2ccco2)c(C(=O)OCC)cc2c(=O)n3cccc(C)c3nc21,3,u,-1%,u,13µM*,-21%
CCOc1ccc(-c2c(C(=O)N/N=C/c3ccccc3)nnn2-c2nonc2N)cc1,5,24%,x,-9%,-19%,0%
CCC(=O)n1nc(-c2ccc(Cl)cc2)nc1NCc1ccccc1,-17,-5%,3%,15µM*,16µM*,-4%
Cc1ccc(CNC(=O)CN2C(=O)C3(SCC(=O)N3c3ccc(F)cc3)c3ccccc32)cc1 (configuration not stated),x,-1%,5%,u,u,-10%
Cc1ccc(S(=O)(=O)N2CCCCC2)cc1C(=O)N(C)CCOc1ccccc1,1,-11%,2%,-25%,-13%,4%
C/C(CC(=O)Nc1ccc(OCc2ccccc2)cc1)=N\NC(=O)C(=O)Nc1cccc(C)c1,u,u,5%,u,9.2µM*,-46%
Cc1ccc(Cl)cc1N1CCN(C(=O)CN2C(=O)COc3ccc(S(=O)(=O)N4CCC(C)CC4)cc32)CC1,x,-1%,4%,x,x,-22%
O=C(Nc1cc(Cl)cc(Cl)c1)c1ccc(F)c(S(=O)(=O)N2CCc3ccccc32)c1,x,4µM*,3%,5.8µM*,9.2µM*,-76%
CCc1cccc(C)c1NC(=O)CCS(=O)(=O)c1ccc2c(c1)oc(=O)n2C,x,-30%,10%,u,15µM*,-7%
C=CCNc1nc2ccccc2nc1NS(=O)(=O)c1ccc(OC)cc1,21,0%,x,u,1%,-4%
Cc1ccc(OCC(=O)Nc2ccc(S(=O)(=O)Nc3cc(C)on3)cc2)c(Br)c1,x,5%,x,-8%,-23%,-18%
COC(=O)CNC(=O)Cn1c(=O)n(Cc2ccc(F)cc2)c(=O)c2sccc21,u,-6%,x,u,u,-21%
CCOc1ccc2nc(N(CCCN(C)C)C(=O)c3ccc4c(c3)CCCC4)sc2c1,-58*,u,8%,u,u,18µM*
SMILES,IL-1B inflam inh,TGFb inhibitor,TDP1 block,DT40 TDP1 CPT,DT40 TDP1 no CPT,HepG2 viability
CCN(Cc1ccncc1)Cc1ccc2c(c1)CN(C(=O)c1ccc(C)cc1)CCO2,x,x,x,8%[9.04 µM],u,x
CN(C)c1ccc(-c2n(C)c3ccccc3[n+]2C)cc1,-80*,-29%,6%,1.6µM*,0.82µM*,-2%
COc1ccc(C2=NN(CN3C(=O)C(=O)c4ccccc43)C(c3cccc([N+](=O)[O-])c3)C2)cc1 (configuration not stated),-66*,-26%,-7%,u,u,-31%
COC(=O)Oc1ccc(/C=N/NC(=O)CSCc2ccccc2Br)cc1OC,-19,2%,6%,23µM*,15µM*,-33%
O=C(O)C1CCCCC1C(=O)Nc1ccc(S(=O)(=O)N2CCCCCC2)cc1 (configuration not stated),-6,0%,x,-19%,-16%,0%
COc1ccc(C(CNC(=O)C2CC(=O)N(Cc3ccccc3)C2)N2CCCC2)cc1 (configuration not stated),-12,-2%,3%,-9%,5%,-10%
CC1(C(=O)Nc2ccc(Cl)cc2)Cc2c(-c3cccc(C(F)(F)F)c3)ccnc2O1 (configuration not stated),-4,u,x,u,23µM*,-29%
CN1CCN(CC(=O)Nc2cc(N(C)C)nc3ccccc23)CC1,-62*,10%,-4%,1%,-26%,5%
Cc1cc(C)c2sc(N(CCCN(C)C)C(=O)c3ccc(Br)s3)nc2c1,x,u,6%,u,15µM*,-78%
Cc1ccc(S(=O)(=O)N2CCC(C(=O)Nc3ccc(C(C)C)cc3)CC2)cc1,-4,-9%,-1%[56.1 µM],23µM*,15µM*,-36%
COCC(C)NC(=O)C1=CC(c2ccc3c(c2)OCO3)=NS(=O)(=O)N1C (configuration not stated),x,14%,6%,16%,-6%,-6%
O=C(O)CCNC(=S)Nc1cccc(F)c1,25,0%,x,0%,10%,47%
Cc1c(P(=S)(c2ccccc2)c2ccccc2)[n+]2ccccc2n1CCCc1ccccc1,x,x,2%,x,x,x
